Consider 40 compounds from PubChem BioAssay (NCI).

The structures appear in SMILES notation. Compounds without any hit were thinned out: in the full panel of roughly 83,000, 20% have a hit.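 Percent growth is the endpoint: 0 to 100 indicates growth inhibition (40 means 60% inhibition), 0 means no net growth, and negative values indicate cell death.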 Calls of active or inactive are those of the source. Rule for the calls: active = growth percent below 10; inactive = the rest.

This assay has as its system MDA-MB-435 melanoma. As to the kind of experiment: NCI-60 one-dose screen, 48 h (100 = growth as untreated, 0 = no growth, -100 = all killed). As to conditions: 10 µM unless noted.
On to `CCOC(=O)c1cnc2c(-c3ccc(Cl)c(Cl)c3)cnn2c1`, for which the growth was -20.3% (active). To `CCCc1[nH]c(-c2cc(N)ccc2Cl)c2c1C(=O)CCCC2` belongs 99.5% (inactive). `O=C(Nc1ccc(N=Cc2c(O)[nH]c3ccccc23)cc1)Nc1ccc(S(=O)(=O)Nc2ncccn2)cc1`: the growth was 101% (inactive). For the compound `Cc1ccc(NC(=O)Nc2nc3ccc([N+](=O)[O-])cc3s2)cc1`, the growth was -7.46% (active). Regarding `COc1ccc(C2C(C#N)=C(/N=C/c3ccc(Cl)cc3)Oc3c2sc2c(C)cccc32)cc1` (stereo not given), the growth is -23.5% (active). In the case of `Cc1ccc2c(n1)C(=O)C(Cl)=C(Nc1ccc(C(F)(F)F)cc1)C2=O` it was 95.8% (inactive); in that of `Brc1cc(-c2cc(-c3ccc4c(c3)OCCO4)[nH]n2)cs1`, -26.8% (active). In the case of `CN(C)c1cccc2c(S(=O)(=O)Nc3cccc(-c4csc(NC(=O)CCCCCN5CCN(CCO)CC5)n4)c3)cccc12`, the growth was 65.6% (inactive). Regarding `CC1=C(C)C(=O)C(Nc2cccc(C(=O)OC(C)(C)C)c2)=CC1=O`, the growth is 87.1% (inactive). In the case of `C=C(C)[C@@H]1CC[C@]2(C(=O)O)CC[C@]3(C)[C@H](CC[C@@H]4[C@@]5(C)C/C(=C/c6ccccn6)C(=O)C(C)(C)[C@@H]5CC[C@]43C)[C@@H]12` it was 36.6% (inactive). In the case of `Nc1ccc(Nc2ncnc3sc4c(c23)CCN(Cc2ccccc2)C4)cc1` it was 102% (inactive). In the case of `Cc1ccsc1[C@H]1c2[nH]c3ccccc3c2C[C@H]2C(=O)N(CCCCCCC(=O)NO)CC(=O)N12` it was 90.6% (inactive); in that of `C=C(C)[C@@H]1CC[C@]2(COCCCNCCCN)CC[C@]3(C)[C@H](CC[C@@H]4[C@@]5(C)CC[C@H](O)C(C)(C)[C@@H]5CC[C@]43C)[C@@H]12`, -95.8% (active). Regarding `C#C[C@]1(O)CC[C@H]2[C@@H]3CC=C4c5sc(NCc6ccccc6)nc5CC[C@]4(C)[C@H]3CC[C@@]21C`, the growth is 82.2% (inactive). On to `Clc1ccc(CSc2nnc(-c3ccc(Cl)cc3)n2-c2ccccc2)cc1`, for which the growth was 90% (inactive). In the case of `Cc1ccc(C(=O)CSc2nc3ccccc3c(=O)n2C)cc1` it was 100% (inactive); in that of `CCn1c2ccc(/C=N/N(C)S(=O)(=O)CCN(C)C)cc2c2cc(/C=N/N(C)S(=O)(=O)CCN(C)C)ccc21`, 62% (inactive); in that of `CN1CCN(c2ccc(Nc3nc(NCCCNS(=O)(=O)c4ccc(Cl)cc4)c4sccc4n3)cc2)CC1`, 7.33% (active). In the case of `CCCCCCCCCCCC(=O)NC(C)(C)C(=O)N1CCCC1C(=O)NC(C)(C)C(=O)NC(C)(C)C(=O)N1CCCC1C(=O)NC(C)(C)C(=O)NC(C)(C)C(=O)N1CCCC1C(=O)NC(C)C(=O)NCCC(=O)NC(C)C(=O)NC(C)(C)C(=O)NC(C)(C)C(=O)NC(C)(C)C(=O)NCCC(=O)NC(C)(C)C(=O)NC(C)(C)C(=O)NC(C)(C)C(=O)NC(C)C(=O)NCCC(=O)O` (stereo not given) it was -89.9% (active).

For `O=C(CCCCCCN1CC(=O)N2[C@@H](c3ccc(Cl)s3)c3[nH]c4ccccc4c3C[C@H]2C1=O)NO`, the growth was 23.9% (inactive). `Clc1cccc(/C=N/Nc2nc(N/N=C/c3cccc(Cl)c3)nc(N3CCCCC3)n2)c1`: the growth was 90.4% (inactive). In the case of `COc1ccc(Cn2cc(C#N)c(N)c2C(C)=O)cc1` it was 104% (inactive); in that of `C#Cc1nc(/C=C\CCCCCCC(=O)NO)cs1`, 45.9% (inactive); in that of `CC1(C)CC[C@]2(C(=O)O)CC[C@]3(C)C(=CC[C@@H]4[C@@]5(C)CC[C@H](NOCCCN)C(C)(C)[C@@H]5CC[C@]43C)[C@@H]2C1`, 91.7% (inactive).

Consider `CCC(=C(c1ccc(OCCN2CCCCCC2)cc1)c1ccc(OCCN2CCCCCC2)cc1)c1ccc(Cl)cc1`, for which the growth was -85.8% (active). Take `O=C(/C=C/c1ccccc1)c1cccc(O)c1`: the growth was 95.9% (inactive). For the compound `O=C(/C=C/c1cccc(F)c1)c1cccc(OCCCOc2cccc(C(=O)/C=C/c3cccc(F)c3)c2)c1`, the growth was 99.8% (inactive). Turning to `Brc1ccc2[nH]cc(-c3nn4cc(-c5nccs5)nc4s3)c2c1`, the growth was 12.9% (inactive). As for `CN1CCN(c2ccc(Nc3nc(NCCCNS(=O)(=O)c4ccc(F)cc4)c4sccc4n3)cc2)CC1`, the growth is 47.3% (inactive). Regarding `N#Cc1c(-c2cccs2)cc(-c2cnccn2)nc1SCC(=O)N/N=C/c1ccncc1`, the growth was 104% (inactive).

On to `CN(C)c1ccc(-c2cc(-c3c[nH]c4ccccc34)nc(N)c2C#N)cc1`, for which the growth was 13.6% (inactive). To `O=C(CSc1nc2ccccc2c(=O)n1-c1ccccc1)N/N=C/c1ccc(Oc2ccc(Br)cc2)cc1` belongs 80.8% (inactive); to `CCc1cc(O)ccc1Nc1cc(-c2ccc(-n3cccn3)cc2)[nH]n1`, 33% (inactive).

Consider `C#C[C@]1(O)CC[C@H]2[C@@H]3CC=C4c5sc(N(C)c6ccccc6)nc5CC[C@]4(C)[C@H]3CC[C@@]21C`, for which the growth is 89.9% (inactive). `COc1cc(C(C)=C(c2ccc(OCCN(C)C)cc2)c2ccc(OCCN(C)C)cc2)ccc1F`: the growth was 108% (inactive). In the case of `C#CCN(C)CCCOc1ccc(NCc2ccc(C(=O)NO)cc2)cc1Cl` it was 9.64% (active); in that of `CSc1ccc(C(=NNS(=O)(=O)c2ccc(C)cc2)c2ccc(Cl)cc2)cc1`, 106% (inactive); in that of `Clc1ccc2[nH]cc(-c3nn4cc(-c5cccnc5)nc4s3)c2c1`, 101% (inactive). Consider `COc1ccc(/C=N/NC(=O)CSc2nc(-c3cnccn3)cc(-c3cccs3)c2C#N)cc1OC`, for which the growth is 78.9% (inactive). To `N#Cc1cnc2ccc(-c3cnc4n[nH]nc4c3)cc2c1N1CCc2cc(F)c(Cl)cc21` belongs 19.5% (inactive).
